Assay outcomes: PubChem BioAssay, National Center for Advancing Translational Sciences (NCATS)
Sampled rows, rich in hits. Any-hit rate of the full collection: about 2.4%.
Pol eta inh-1: inhibitors of human DNA polymerase eta; actives 1.2% (n = 390,000); Q9Y253; AID 588591; recombinant Pol eta, fluorescent DNA replication assay; Potency, µM (top dose mostly 114 µM), usual class: inhibitors
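Fluorescent replication assay: 50 nM final substrate added after a 15 min room-temperature compound preincubation with 10 nM enzyme. Signal taken at 0 min and again at 10 min.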
POLB inh: DNA polymerase beta (human) inhibition. Pol beta primer extension/strand displacement, fluorescence kinetic. Potency, µM (highest dose often 114 µM), hits mostly inhibitors. actives 1.3% (n = 340,000)
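10 nM enzyme + cpd, 15 min RT; start with substrate 50 nM final; read 0 min and after 10 min RT. Corrected, normalized data; 4-parameter Hill curve fit.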
FEN1 inh: inhibitors of human flap endonuclease 1; P39748; Recombinant FEN1 flap cleavage, fluorescence, 15 min; Potency, µM (highest dose often 114 µM), actives largely listed as inhibitors; actives 0.35% (n = 390,000); also: nearly all actives have a fitted effect of over 65% in size
Target sequence (P39748 whole entry, looked up): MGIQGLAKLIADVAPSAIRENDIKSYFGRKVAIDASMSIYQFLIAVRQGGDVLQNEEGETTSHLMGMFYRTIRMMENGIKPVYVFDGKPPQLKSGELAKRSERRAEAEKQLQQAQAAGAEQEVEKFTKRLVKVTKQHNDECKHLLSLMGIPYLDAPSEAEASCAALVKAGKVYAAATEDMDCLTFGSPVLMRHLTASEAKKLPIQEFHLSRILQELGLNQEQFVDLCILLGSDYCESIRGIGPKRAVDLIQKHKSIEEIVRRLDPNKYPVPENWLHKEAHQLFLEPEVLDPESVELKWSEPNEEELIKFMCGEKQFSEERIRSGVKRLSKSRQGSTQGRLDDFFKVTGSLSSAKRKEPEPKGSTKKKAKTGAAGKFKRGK
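Concentration–response screening of FEN1 (10 nM): 15 min compound preincubation at room temperature, reaction started with 50 nM substrate and read at 0 and 15 min. Corrected, normalized data were fitted by a four-parameter Hill equation.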
Pol kappa inh-1: blocks human DNA polymerase kappa activity. purified Pol kappa, fluorescent DNA synthesis assay, 10 min. Potency, µM (top dose mostly 107 µM), usual class: inhibitors. actives 0.53% (n = 400,000)
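Inhibition of 10 nM Pol kappa is measured by a fluorescent read-out at 0 and 10 min following addition of 50 nM substrate (final), with a 15-min room-temperature compound preincubation.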
WRN inhibitor: blocks human WRN helicase. Potency, µM (top dose mostly 114 µM), usual class: inhibitors. WRN helicase unwinding, fluorescent forked duplex, kinetic. Q14191. actives 0.46% (n = 360,000); also: nearly all actives have a fitted effect of over 55% in size
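Kinetic red-fluorescence monitoring (525/598 nm) tracks WRN helicase activity after 100 nM fluorophore-quencher forked duplex and 2 mM ATP are added to 20 nM enzyme pretreated 15 min at room temperature with compound.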
Pol iota inh: DNA polymerase iota (human) inhibition; AID 588590; Pol iota fluorescent replication assay, 10 min; actives 1% (n = 390,000); Potency, µM (highest dose often 115 µM), most hits filed as inhibitors; Q9UNA4
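Pol iota at 10 nM preincubated 15 min with compounds at room temperature; reaction started with fluorescent substrate, 50 nM final. Fluorescence read kinetically at 0 and 10 min; buffer-only wells as negative control.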
TbPGK inh: validation of Trypanosoma brucei phosphoglycerate kinase inhibitors; actives 79% (n = 500); TbPGK coupled GAPDH assay, Kinase-Glo luminescence; AID 686980; Potency, µM (series often up to 57.5 µM), most hits filed as inhibitors; shares compounds with Pol kappa inh-1; also: nearly all actives have a fitted effect of over 65% in size
Pol iota confirm: Human Pol iota inhibitor confirmatory assay; shares compounds with Pol kappa inh-1; Pol iota primer extension, TAMRA/BHQ fluorescence; Potency, µM, most hits filed as inhibitors; actives 77% (n = 1,500)
Pol kappa inh-2: confirmation of human DNA polymerase kappa inhibitors. shares compounds with Pol eta inh-1. purified Pol-kappa, fluorescent strand-displacement substrate. Potency, µM, most hits filed as inhibitors. actives 76% (n = 920). AID 720501
Pol eta inh-2: Pol eta (human) inhibition, cherry-pick confirmation | shares compounds with Pol eta inh-1 | Pol eta primer extension, TAMRA/BHQ fluorescence, 10 min | Potency, µM, hits mostly inhibitors | actives 64% (n = 2,600) | AID 720502
Of the large screens only hits and unclear results are named; the others gave an inactive call (follow-up assays come after a bar, where shown). Calls follow the shape of the dose curve; as a rule, active = well fitted curve in the direction sought with a large enough effect; inconclusive = small, poorly fitted or top-dose-only effect, or another doubt; inactive = no such curve, though single readings can be large; an effect the other way counts as inactive or inconclusive.

CCC(=O)N1CCc2cc(CNC(=O)Nc3cc(Cl)ccc3C(=O)OC)ccc21	none (no result: WRN inhibitor)
COc1ccc(-n2nc(C(=O)NCC(=O)Nc3ccccn3)c3ccccc3c2=O)cc1Cl	Pol eta inh-1 10µM, POLB inh inconclusive | Pol iota confirm 15 | Pol eta inh-2 inconclusive
O=C(O)c1[nH]c2ccccc2c1C(c1cc(Br)ccc1O)c1c(C(=O)O)[nH]c2ccccc12	Pol eta inh-1 50µM, POLB inh 79µM, FEN1 inh inconclusive, Pol kappa inh-1 inconclusive, Pol iota inh inconclusive | Pol iota confirm inconclusive | Pol eta inh-2 inconclusive
COc1ccccc1/C=N/Nc1cc(C)nc2ccc(C)cc12	none
O=C(CSc1nc2c(c(=O)[nH]1)CCCC2)Nc1ccc(Br)cc1	none (no result: Pol eta inh-1, WRN inhibitor)
COC(=O)c1ccc(C(=O)OC)c(NC(=O)CSc2n[nH]c(N)n2)c1	none (no result: POLB inh)
COc1ccc(NCc2cc3cc4c(cc3n(CC(=O)Nc3ccccc3)c2=O)OCO4)cc1	none (no result: WRN inhibitor)
Cc1cc2nc(CO)[nH]c2cc1C	none
COc1cc(NC(=O)CNC(=O)Cn2c(C)cc3ccccc3c2=O)cc(OC)c1OC	none
C/C(N)=C(/C#N)C(=O)CSc1nc2ccccc2c(=O)n1Cc1ccc(F)cc1	Pol eta inh-1 20µM, POLB inh 7.9µM, FEN1 inh inconclusive, Pol kappa inh-1 79µM, Pol iota inh 11µM | Pol iota confirm 42 | Pol kappa inh-2 38 | Pol eta inh-2 48
CCc1ccc(/C(C)=N/NC(=O)CNC(=O)/C=C/c2ccco2)cc1	Pol eta inh-1 8.9µM, FEN1 inh 45µM, Pol kappa inh-1 32µM, WRN inhibitor 28µM, Pol iota inh 5µM (no result: POLB inh) | TbPGK inh 3.3µM | Pol iota confirm 15 | Pol eta inh-2 21
CCOc1ccc(NC(=O)Cn2cc(C(=O)c3ccc(CC)cc3)c(=O)c3cc(C)ccc32)cc1	Pol eta inh-1 50.1µM, POLB inh inconclusive (no result: WRN inhibitor) | Pol iota confirm inconclusive
COc1ccccc1-c1nnc2sc(-c3cnccn3)nn12	Pol eta inh-1 45µM, POLB inh inconclusive, WRN inhibitor inconclusive, Pol iota inh inconclusive | Pol iota confirm 75 | Pol eta inh-2 inconclusive
O=C(O)c1cccc(N2C(=O)/C(=C/c3ccc(SCc4ccc(Cl)cc4)o3)SC2=S)c1	Pol eta inh-1 7.9µM, POLB inh 3.2µM, FEN1 inh inconclusive, Pol kappa inh-1 79µM, WRN inhibitor 18µM, Pol iota inh inconclusive | TbPGK inh 33µM | Pol iota confirm 34 | Pol kappa inh-2 3.4 | Pol eta inh-2 19
COCCN1C(=O)C(=O)/C(=C(/O)c2cccc(OC)c2)C1c1ccco1 (centres undefined)	Pol eta inh-1 10µM, POLB inh 32µM, Pol kappa inh-1 inconclusive, Pol iota inh inconclusive | Pol iota confirm inconclusive | Pol eta inh-2 60
COc1cc(OC)c2c(-c3ccccc3)cc(=O)oc2c1C(CC(=O)N1CCCC1)c1ccc(N(C)C)cc1 (centres undefined)	none (no result: Pol eta inh-1, POLB inh, WRN inhibitor)
O=C(Cc1cccs1)N=Nc1c(O)[nH]c2ccccc12	none
[N-]=[N+]=NCCN1CCN(CCc2ccccc2)CCC1=O	none
Cc1ccc(S(=O)(=O)N2[C@@H](c3ccc(Cl)cc3)C(C(=O)O)=CC[C@H]2c2ccc(C(C)C)cc2)cc1	Pol eta inh-1 inconclusive (no result: POLB inh) | Pol iota confirm 60 | Pol kappa inh-2 42 | Pol eta inh-2 85
COc1ccc(CCC(=O)O)c(O)c1	Pol eta inh-1 32µM, POLB inh 40µM, Pol kappa inh-1 71µM, Pol iota inh inconclusive | Pol iota confirm 75 | Pol eta inh-2 67
CN[C@H]1[C@@H](O)[C@@H](NC)[C@@H]2O[C@@]3(O)C(=O)C[C@@H](C)O[C@H]3O[C@H]2[C@H]1O	none (no result: Pol eta inh-1, POLB inh, FEN1 inh, WRN inhibitor, Pol iota inh)
COc1ccc(-c2ccc(C(=O)C3CC3)cc2)cc1	none
COc1ccc(C2Oc3cc(OC)cc(OC)c3CC2O)cc1 (centres undefined)	none (no result: Pol eta inh-1, POLB inh, FEN1 inh, WRN inhibitor, Pol iota inh)
COc1ccc(C(=O)OCC(=O)Nc2ncc([N+](=O)[O-])s2)cc1OC	Pol eta inh-1 3.2µM, FEN1 inh 35µM, Pol kappa inh-1 22µM, WRN inhibitor 50µM, Pol iota inh inconclusive (no result: POLB inh) | TbPGK inh 18µM | Pol iota confirm 19 | Pol kappa inh-2 6.7 | Pol eta inh-2 inconclusive
C/C(N)=C(/C#N)C(=O)CSc1nnc(NC(C)C)s1	Pol eta inh-1 28µM, FEN1 inh 35µM, Pol kappa inh-1 inconclusive, WRN inhibitor inconclusive, Pol iota inh inconclusive | Pol iota confirm 67 | Pol eta inh-2 67
O=S(=O)(NCCc1cn(S(=O)(=O)c2ccccc2)c2ccccc12)c1ccccc1	none (no result: Pol eta inh-1, POLB inh, WRN inhibitor)
Cc1ccc(S(=O)(=O)Nc2cc(Cl)c3oc4c(c3c2)CCCC4)cc1	none (no result: WRN inhibitor)
Nc1ccccc1N=c1ssnc1Cl	Pol iota inh inconclusive
CCc1nn2c(=O)cc(COc3ccc(/C=C4\C(=N)N5N=C(C)SC5=NC4=O)cc3)nc2s1	Pol eta inh-1 7.1µM, POLB inh 35µM, FEN1 inh inconclusive, Pol kappa inh-1 79µM, WRN inhibitor inconclusive, Pol iota inh inconclusive | Pol iota confirm 34 | Pol kappa inh-2 19 | Pol eta inh-2 48
CCc1n[nH]c(=S)n1/N=C/c1cc(OC)cc([N+](=O)[O-])c1O	Pol eta inh-1 20µM, WRN inhibitor inconclusive, Pol iota inh inconclusive | Pol iota confirm 33.6 | Pol eta inh-2 60.1
